From the supplement of paper PMC10849652
Targets with a hit are over-represented here; the source holds about 8,800 in all. About 0.5% of all pairs of compound and target were hits.

Legend:
Assay in all cases: log2 fold change, soluble protein after heating vs DMSO (PISA); higher = thermal stabilisation; K562 lysate, 10 uM; active = over 0.2 and 3.5 SD of the protein, either way, in both replicates (recomputed)
erlotinib = compound: C#Cc1cccc(Nc2ncnc3cc(OCCOC)c(OCCOC)cc23)c1 [erlotinib]
How it was run: (§1)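 The values are log-two fold changes in thermal stability compared with solvent controls and come from duplicates. They were obtained by TMTpro 16plex LC-MS/MS, with channel sums equalised, on the supernatant after 21,000xg for 90 min. That supernatant came from crude K562 extract at 1 mg/mL protein treated with 10 μM compound for 30 min, heated for 3 min across 48°C-58°C, pooled and brought to 0.5% NP-40 at 4°C.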

[1] = compound: C/C(=N\NC(=O)C1=CC(=CC=C1)S(=O)(=O)N2CCOCC2)/C3=C(C=CC(=C3)Cl)O
How it was run: as §1

[2] = compound: C1=CC(=CC=C1C2=NC3=C(N2)C=C(C=C3)C(=O)N)OC4=CC=C(C=C4)Cl
How it was run: as §1

[3] = compound: C1=CC2=C(C=CC(=C2)/C=C\3/C(=O)NC(=NCC4=CC=CS4)S3)N=C1
How it was run: as §1

[4] = compound: C1=CC2=NC=CN=C2C=C1/C=C/3\C(=O)NC(=O)S3
How it was run: as §1

[5] = compound: C1=CC=C(C=C1)C2=NC(=C(N2)C3=CC=NC=C3)C4=CC(=C(C=C4)Cl)O
How it was run: as §1

[6] = compound: C1=CC=C2C(=C1)C3=NNC4=CC=CC(=C43)C2=O
How it was run: as §1

[7] = compound: C1CCN(C1)C(=O)NC2=CC=CC(=C2)NC3=NC=C(C(=N3)NCCC4=CN=CN4)Br
How it was run: as §1

[8] = compound: C1CN(CCC1(CC2=CC=C(C=C2)Cl)N)C3=NC=NC4=C3C=CN4
How it was run: as §1

IRAK-1-4 Inhibitor I = compound: C1COCCN1CCN2C3=CC=CC=C3N=C2NC(=O)C4=CC(=CC=C4)[N+](=O)[O-] [IRAK-1-4 Inhibitor I]
How it was run: as §1

Measured: log2 fold change

ALDH1L2 (UniProt Q3SY69)
inactive: erlotinib 0.005 | [1] 0.025 | [2] 0.011 | [3] 0.037 | [4] -0.02 | [5] -0.004 | [6] -0.064 | [7] -0.018 | [8] 0.024 | IRAK-1-4 Inhibitor I -0.011

ALG13 (UniProt Q9NP73)
inactive: erlotinib 0.022 | [1] -0.014 | [2] 0.049 | [3] -0.008 | [4] -0.048 | [5] 0.047 | [6] -0.032 | [7] -0.01 | [8] 0.083 | IRAK-1-4 Inhibitor I -0.02

ADAM17 (UniProt P78536)
Chain of UniProt P78536 (P78536 whole entry, looked up): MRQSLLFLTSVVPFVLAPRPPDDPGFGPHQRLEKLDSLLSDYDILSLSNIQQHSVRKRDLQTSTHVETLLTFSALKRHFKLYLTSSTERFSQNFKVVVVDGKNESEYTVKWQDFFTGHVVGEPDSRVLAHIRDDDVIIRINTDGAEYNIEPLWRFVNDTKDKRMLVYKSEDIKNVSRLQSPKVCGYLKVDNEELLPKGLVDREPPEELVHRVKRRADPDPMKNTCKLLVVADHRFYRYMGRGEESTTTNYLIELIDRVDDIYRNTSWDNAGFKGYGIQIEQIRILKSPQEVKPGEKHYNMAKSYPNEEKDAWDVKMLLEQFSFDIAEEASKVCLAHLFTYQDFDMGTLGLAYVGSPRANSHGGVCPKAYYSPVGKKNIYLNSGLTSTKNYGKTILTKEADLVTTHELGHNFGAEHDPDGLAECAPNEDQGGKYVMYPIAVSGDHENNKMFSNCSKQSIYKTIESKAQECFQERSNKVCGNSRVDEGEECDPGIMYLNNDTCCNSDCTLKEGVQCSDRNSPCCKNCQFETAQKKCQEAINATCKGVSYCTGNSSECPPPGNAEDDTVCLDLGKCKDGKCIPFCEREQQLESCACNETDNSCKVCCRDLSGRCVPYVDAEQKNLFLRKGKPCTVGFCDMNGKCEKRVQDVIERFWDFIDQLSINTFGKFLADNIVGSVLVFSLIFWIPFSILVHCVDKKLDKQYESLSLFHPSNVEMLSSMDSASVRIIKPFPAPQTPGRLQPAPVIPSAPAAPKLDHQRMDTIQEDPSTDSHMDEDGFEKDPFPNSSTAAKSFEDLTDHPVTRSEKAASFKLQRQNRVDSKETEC
inactive: erlotinib 0.021 | [1] -0.013 | [2] 0.017 | [3] 0.023 | [4] -0.023 | [5] 0.044 | [6] -0.115 | [7] 0.052 | [8] -0.093 | IRAK-1-4 Inhibitor I 0.04

ALDH2 (UniProt P05091)
Chain of UniProt P05091 (P05091 whole entry, looked up): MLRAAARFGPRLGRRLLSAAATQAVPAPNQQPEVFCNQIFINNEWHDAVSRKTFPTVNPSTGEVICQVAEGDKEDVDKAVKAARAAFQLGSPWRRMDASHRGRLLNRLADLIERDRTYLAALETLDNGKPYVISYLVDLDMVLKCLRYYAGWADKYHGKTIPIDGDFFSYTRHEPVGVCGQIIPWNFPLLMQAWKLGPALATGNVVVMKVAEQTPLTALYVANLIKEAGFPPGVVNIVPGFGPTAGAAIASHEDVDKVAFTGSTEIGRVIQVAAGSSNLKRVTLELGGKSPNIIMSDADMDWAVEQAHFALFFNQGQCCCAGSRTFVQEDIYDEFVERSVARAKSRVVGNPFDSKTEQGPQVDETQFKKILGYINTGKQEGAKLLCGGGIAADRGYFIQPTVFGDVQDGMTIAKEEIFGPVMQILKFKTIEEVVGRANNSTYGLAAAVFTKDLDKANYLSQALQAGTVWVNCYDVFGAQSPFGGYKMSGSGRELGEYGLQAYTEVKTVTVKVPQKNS
inactive: erlotinib -0.048 | [1] 0.009 | [2] -0.062 | [3] 0.03 | [4] 0.042 | [5] -0.016 | [6] 0.175 | [7] 0.011 | [8] 0.023 | IRAK-1-4 Inhibitor I 0.003

ADD1 isoform 4 (UniProt P35611)
inactive: erlotinib -0.016 | [1] -0.059 | [2] 0.011 | [3] 0.089 | [4] -0.088 | [5] -0.081 | [6] -0.025 | [7] 0.028 | [8] -0.009 | IRAK-1-4 Inhibitor I 0.093

AIMP1 isoform 2 (UniProt Q12904)
Chain of UniProt Q12904 (Q12904 whole entry, looked up): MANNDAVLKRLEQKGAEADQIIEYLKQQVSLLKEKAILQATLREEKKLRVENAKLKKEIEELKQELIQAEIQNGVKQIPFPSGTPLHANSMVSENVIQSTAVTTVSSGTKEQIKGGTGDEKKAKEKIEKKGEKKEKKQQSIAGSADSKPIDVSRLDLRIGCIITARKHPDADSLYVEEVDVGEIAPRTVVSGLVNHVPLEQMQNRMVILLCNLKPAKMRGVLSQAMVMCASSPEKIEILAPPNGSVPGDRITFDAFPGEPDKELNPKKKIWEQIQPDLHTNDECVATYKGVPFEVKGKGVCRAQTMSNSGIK
inactive: erlotinib 0.044 | [1] 0.013 | [2] -0.028 | [3] 0.001 | [4] -0.03 | [5] 0.021 | [6] -0.025 | [7] -0.02 | [8] 0.02 | IRAK-1-4 Inhibitor I 0.01

ARHGAP25 isoform 4 (UniProt P42331)
inactive: erlotinib 0.029 | [1] 0.045 | [2] 0.026 | [3] -0.031 | [4] -0.031 | [5] -0.002 | [6] -0.029 | [7] 0.007 | [8] 0.034 | IRAK-1-4 Inhibitor I -0.006

AGO4 (UniProt Q9HCK5)
inactive: erlotinib -0.038 | [1] -0.008 | [2] 0.031 | [3] -0.02 | [4] -0.031 | [5] 0.009 | [6] -0.015 | [7] 0.009 | [8] 0.016 | IRAK-1-4 Inhibitor I -0.009

ANLN (UniProt Q9NQW6)
inactive: erlotinib -0.006 | [1] -0.142 | [2] 0.007 | [3] -0.019 | [4] -0.072 | [5] 0.01 | [6] -0.019 | [7] -0.045 | [8] -0.002 | IRAK-1-4 Inhibitor I -0.017

AKT1 (UniProt P31749)
inactive: erlotinib -0.008 | [1] 0.042 | [2] -0.004 | [3] 0.121 | [4] 0.019 | [5] 0.059 | [6] 0.018 | [7] -0.034 | [8] 0.03 | IRAK-1-4 Inhibitor I -0.005

AKAP8L (UniProt Q9ULX6)
inactive: erlotinib 0.061 | [1] 0.093 | [2] 0.032 | [3] 0.002 | [4] 0.017 | [5] 0 | [6] -0.022 | [7] 0.029 | [8] -0.032 | IRAK-1-4 Inhibitor I -0.002

AKR1C2 (UniProt P52895)
Chain of UniProt P52895 (P52895 whole entry, looked up): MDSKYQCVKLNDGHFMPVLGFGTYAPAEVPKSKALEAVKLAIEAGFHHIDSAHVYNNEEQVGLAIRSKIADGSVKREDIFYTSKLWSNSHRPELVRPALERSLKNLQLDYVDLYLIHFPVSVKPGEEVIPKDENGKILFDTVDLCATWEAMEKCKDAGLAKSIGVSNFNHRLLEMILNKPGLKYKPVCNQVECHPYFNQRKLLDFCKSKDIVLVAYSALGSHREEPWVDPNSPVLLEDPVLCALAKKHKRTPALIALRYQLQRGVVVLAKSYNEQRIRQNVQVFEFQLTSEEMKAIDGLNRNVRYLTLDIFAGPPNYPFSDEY
inactive: erlotinib 0.03 | [1] -0.167 | [2] 0.005 | [3] 0.015 | [4] 0.006 | [5] 0.013 | [6] -0.046 | [7] -0.033 | [8] 0.006 | IRAK-1-4 Inhibitor I -0.024

AP1G2 (UniProt O75843)
inactive: erlotinib 0.052 | [1] 0.016 | [2] 0.068 | [3] -0.116 | [4] -0.07 | [5] 0 | [6] 0.001 | [7] -0.003 | [8] 0.034 | IRAK-1-4 Inhibitor I -0.007

AIP (UniProt O00170)
inactive: erlotinib -0.006 | [1] -0.032 | [2] -0.015 | [3] -0.004 | [4] -0.012 | [5] 0.018 | [6] 0.026 | [7] -0.002 | [8] 0.016 | IRAK-1-4 Inhibitor I -0.012

AK2 (UniProt P54819)
inactive: erlotinib -0.011 | [1] -0.052 | [2] 0.035 | [3] -0.002 | [4] 0.002 | [5] 0.016 | [6] 0.014 | [7] -0.008 | [8] -0.002 | IRAK-1-4 Inhibitor I 0.005

ARHGEF1 (UniProt M0QZR4)
inactive: erlotinib 0.018 | [1] 0.024 | [2] -0.023 | [3] 0.002 | [4] 0.027 | [5] 0.001 | [6] -0.041 | [7] -0.004 | [8] -0.022 | IRAK-1-4 Inhibitor I -0.031

ADD1 isoform 3 (UniProt P35611)
inactive: erlotinib -0.027 | [1] 0 | [2] 0.033 | [3] 0.011 | [4] -0.01 | [5] -0.004 | [6] 0.011 | [7] -0.015 | [8] -0.014 | IRAK-1-4 Inhibitor I -0.021

ACSL1 (UniProt P33121)
inactive: erlotinib 0.02 | [1] -0.104 | [2] -0.153 | [3] 0.086 | [4] 0.051 | [5] 0.025 | [6] -0.04 | [7] 0.009 | [8] 0.012 | IRAK-1-4 Inhibitor I 0.022

ARHGAP6 (UniProt O43182)
Chain of UniProt O43182 (O43182 whole entry, looked up): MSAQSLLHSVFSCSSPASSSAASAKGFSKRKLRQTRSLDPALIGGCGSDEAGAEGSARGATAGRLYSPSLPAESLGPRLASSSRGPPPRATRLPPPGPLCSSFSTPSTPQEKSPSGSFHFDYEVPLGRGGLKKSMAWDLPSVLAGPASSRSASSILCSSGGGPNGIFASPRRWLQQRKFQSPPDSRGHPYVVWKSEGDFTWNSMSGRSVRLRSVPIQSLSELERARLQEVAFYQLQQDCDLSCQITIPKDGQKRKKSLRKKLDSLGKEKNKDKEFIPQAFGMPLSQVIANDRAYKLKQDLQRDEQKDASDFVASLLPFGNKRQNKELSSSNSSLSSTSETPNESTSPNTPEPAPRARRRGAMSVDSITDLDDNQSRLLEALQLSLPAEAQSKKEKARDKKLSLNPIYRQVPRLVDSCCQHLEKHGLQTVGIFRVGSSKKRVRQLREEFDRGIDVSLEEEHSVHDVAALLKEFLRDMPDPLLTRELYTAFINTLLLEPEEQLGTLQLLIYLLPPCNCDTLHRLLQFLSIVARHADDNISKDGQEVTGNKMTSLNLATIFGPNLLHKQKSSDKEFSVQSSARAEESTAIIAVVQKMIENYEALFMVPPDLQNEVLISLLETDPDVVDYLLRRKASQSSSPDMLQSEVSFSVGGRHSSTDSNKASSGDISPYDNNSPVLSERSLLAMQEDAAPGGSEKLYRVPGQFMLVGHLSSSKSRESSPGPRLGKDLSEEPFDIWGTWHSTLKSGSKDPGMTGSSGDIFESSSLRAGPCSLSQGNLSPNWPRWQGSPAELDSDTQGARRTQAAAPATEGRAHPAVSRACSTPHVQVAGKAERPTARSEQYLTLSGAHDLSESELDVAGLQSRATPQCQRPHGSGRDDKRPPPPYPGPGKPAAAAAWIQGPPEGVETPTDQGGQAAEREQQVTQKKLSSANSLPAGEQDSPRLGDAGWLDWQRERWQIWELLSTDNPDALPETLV
inactive: erlotinib 0.013 | [1] -0.145 | [2] -0.04 | [3] 0.061 | [4] 0.07 | [5] 0.041 | [6] -0.005 | [7] -0.016 | [8] 0.037 | IRAK-1-4 Inhibitor I 0.015

ARAF (UniProt P10398)
inactive: erlotinib -0.002 | [1] -0.129 | [2] -0.018 | [3] 0.014 | [4] -0.046 | [5] 0.067 | [6] 0.03 | [7] 0.012 | [8] -0.049 | IRAK-1-4 Inhibitor I -0.02

ACVR1 (UniProt Q04771)
inactive: [4] 0.074

AP3D1 isoform 2 (UniProt O14617)
inactive: erlotinib 0.029 | [1] -0.082 | [2] -0.15 | [3] -0.162 | [6] -0.026

AIMP2 isoform 2 (UniProt Q13155)
inactive: [4] 0.056 | [5] 0.061 | IRAK-1-4 Inhibitor I 0.006

AARS2 (UniProt Q5JTZ9)
inactive: erlotinib 0.013 | [1] -0.047 | [2] -0.05 | [3] 0.004 | [4] -0.013 | [5] 0.005 | [6] -0.026 | [7] -0.008 | [8] 0.038 | IRAK-1-4 Inhibitor I -0.024

AFF4 (UniProt Q9UHB7)
inactive: erlotinib -0.003 | [1] -0.152 | [2] 0.007 | [3] -0.063 | [4] 0.021 | [5] 0.048 | [6] 0.003 | [7] 0.032 | [8] 0.016 | IRAK-1-4 Inhibitor I -0.031

AGPAT2 (UniProt O15120)
inactive: erlotinib -0.032 | [1] -0.064 | [2] 0.013 | [3] 0.245 | [5] -0.114 | [6] 0.024 | [7] -0.038 | [8] 0.069 | IRAK-1-4 Inhibitor I -0.027

AIF1L (UniProt Q9BQI0)
Chain of UniProt Q9BQI0 (Q9BQI0 whole entry, looked up): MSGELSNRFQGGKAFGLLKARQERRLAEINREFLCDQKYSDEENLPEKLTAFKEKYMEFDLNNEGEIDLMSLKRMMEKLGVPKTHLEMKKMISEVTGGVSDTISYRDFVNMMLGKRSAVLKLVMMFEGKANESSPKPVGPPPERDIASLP
inactive: erlotinib -0.035 | [2] -0.008 | [4] -0.014 | [5] 0.012 | [7] 0.329 | [8] -0.008 | IRAK-1-4 Inhibitor I -0.049

ALKBH7 (UniProt Q9BT30)
Chain of UniProt Q9BT30 (Q9BT30 whole entry, looked up): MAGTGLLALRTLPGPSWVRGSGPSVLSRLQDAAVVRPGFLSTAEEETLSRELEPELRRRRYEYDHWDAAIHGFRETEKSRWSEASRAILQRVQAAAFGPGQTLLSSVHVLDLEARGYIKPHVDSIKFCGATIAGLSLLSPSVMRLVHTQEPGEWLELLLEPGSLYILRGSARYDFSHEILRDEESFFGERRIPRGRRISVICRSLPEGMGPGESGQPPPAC
inactive: erlotinib -0.169 | [2] -0.02 | [5] 0 | [7] -0.033 | [8] 0.027 | IRAK-1-4 Inhibitor I -0.04

ANXA13 isoform 2 (UniProt P27216)
Chain of UniProt P27216 (P27216 whole entry, looked up): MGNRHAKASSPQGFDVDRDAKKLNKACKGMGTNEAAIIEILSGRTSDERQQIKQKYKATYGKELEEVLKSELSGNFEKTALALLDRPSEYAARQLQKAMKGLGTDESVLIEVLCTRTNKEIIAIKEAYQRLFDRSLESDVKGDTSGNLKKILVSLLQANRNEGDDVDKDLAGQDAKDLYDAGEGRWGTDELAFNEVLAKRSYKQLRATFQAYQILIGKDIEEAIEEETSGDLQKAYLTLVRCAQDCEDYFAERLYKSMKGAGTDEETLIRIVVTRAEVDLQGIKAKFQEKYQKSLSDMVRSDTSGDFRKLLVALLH
inactive: erlotinib -0.078 | [1] 0.111 | [2] -0.121 | [3] -0.019 | [4] -0.083 | [5] -0.029 | [6] 0.029 | IRAK-1-4 Inhibitor I -0.174

ALDH18A1 isoform 2 (UniProt P54886)
inactive: [1] -0.298 | [3] -0.142 | [5] 0.092 | [6] -0.05 | IRAK-1-4 Inhibitor I 0.046

ALDH3A1 (UniProt P30838)
Chain of UniProt P30838 (P30838 whole entry, looked up): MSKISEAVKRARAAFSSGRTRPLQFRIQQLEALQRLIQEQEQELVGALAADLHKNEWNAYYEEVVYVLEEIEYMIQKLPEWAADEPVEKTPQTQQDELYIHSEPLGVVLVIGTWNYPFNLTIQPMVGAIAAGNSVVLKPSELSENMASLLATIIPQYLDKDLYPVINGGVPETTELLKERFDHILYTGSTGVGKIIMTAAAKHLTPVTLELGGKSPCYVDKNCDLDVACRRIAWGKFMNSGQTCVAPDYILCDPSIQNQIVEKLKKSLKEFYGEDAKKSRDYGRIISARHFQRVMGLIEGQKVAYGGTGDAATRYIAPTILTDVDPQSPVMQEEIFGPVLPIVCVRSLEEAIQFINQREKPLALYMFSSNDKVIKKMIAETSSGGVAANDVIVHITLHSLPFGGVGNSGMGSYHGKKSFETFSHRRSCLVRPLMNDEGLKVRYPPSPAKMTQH
inactive: erlotinib 0.147 | [2] 0.257 | [5] 0.147 | IRAK-1-4 Inhibitor I 0.059

AP5B1 (UniProt Q2VPB7)
Chain of UniProt Q2VPB7 (Q2VPB7 whole entry, looked up): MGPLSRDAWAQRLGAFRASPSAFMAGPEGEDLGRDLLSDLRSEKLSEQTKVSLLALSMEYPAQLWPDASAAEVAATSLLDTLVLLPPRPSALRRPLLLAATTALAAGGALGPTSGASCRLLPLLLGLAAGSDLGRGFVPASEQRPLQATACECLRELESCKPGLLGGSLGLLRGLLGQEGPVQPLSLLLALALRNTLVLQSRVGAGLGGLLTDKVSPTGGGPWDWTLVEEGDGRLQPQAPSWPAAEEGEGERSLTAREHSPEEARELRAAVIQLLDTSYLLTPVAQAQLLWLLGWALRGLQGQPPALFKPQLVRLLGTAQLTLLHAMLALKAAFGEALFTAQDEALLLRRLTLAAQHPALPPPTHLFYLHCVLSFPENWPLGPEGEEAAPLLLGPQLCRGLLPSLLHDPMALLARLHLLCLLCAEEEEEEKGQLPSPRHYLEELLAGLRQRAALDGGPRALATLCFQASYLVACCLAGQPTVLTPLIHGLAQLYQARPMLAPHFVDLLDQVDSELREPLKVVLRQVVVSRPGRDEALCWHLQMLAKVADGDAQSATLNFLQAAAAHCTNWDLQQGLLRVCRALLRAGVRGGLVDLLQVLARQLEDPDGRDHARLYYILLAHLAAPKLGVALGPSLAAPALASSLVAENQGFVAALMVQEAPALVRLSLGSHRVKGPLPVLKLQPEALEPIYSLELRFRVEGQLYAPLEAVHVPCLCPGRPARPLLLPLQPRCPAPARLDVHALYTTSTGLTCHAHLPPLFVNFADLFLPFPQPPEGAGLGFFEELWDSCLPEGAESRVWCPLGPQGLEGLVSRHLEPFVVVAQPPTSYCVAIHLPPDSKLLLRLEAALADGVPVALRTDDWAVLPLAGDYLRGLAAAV
inactive: erlotinib 0.006 | [2] -0.05 | [4] -0.069 | [5] 0.014 | [7] 0.073 | [8] 0.046 | IRAK-1-4 Inhibitor I 0.03

ACAT1, A0A5F9ZHJ0
inactive: [5] -0.128 | IRAK-1-4 Inhibitor I 0.075
